Source: PubChem
Only a selection was taken, and hits are over-represented in it overall.
TTR transcr act – TTR transcription activation, primary screen | activation, % at 16.7 µM | SH-SY5Y TTR promoter Gaussia luciferase, luminescence; 100% = recombinant luciferase protein wells | AID 1117267 | 92,000 tested, 1.3% active;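 active = activation above the mean of all tested compounds plus 3 SD, cut at about 9.5% in these data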;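 also: cells exposed to compounds for one day before reading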
TTR inh HuH7 – HuH7 TTR transcription inhibition, counter-screen; shares compounds with TTR transcr act; HuH7 TTR promoter-Gaussia luciferase reporter, luminescence; inhibition, % at 16.7 µM; 1,100 tested, 4% active; AID 1117279;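 active = average inhibition above the solvent-only control wells' mean plus 3 SD, cut at about 15% in these data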;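 also: inhibitors lower well luminescence so higher value means more inhibition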
TTR up confirm – human TTR transcription activation, confirmation; activation, % at 16.7 µM; 1,100 tested, under 10 active; shares compounds with TTR transcr act; SHSY5Y TTR promoter Gaussia luciferase, luminescence; 100% = purified Lucia enzyme wells, no cells; AID 1117280;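 active = mean activation above a set limit taken from the earlier primary screen, cut at about 11% in these data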
A number is an active result; n = inactive.

SMILES	TTR transcr act	others
O=C(CNC(=S)N(Cc1ccccc1)Cc1cccnc1)NC1CC1	n
Cc1ccccc1CN1[C@@H](C)[C@H](c2ccccc2)Oc2cccc(N3CCCC(C)C3)c2S1(=O)=O (some centres undefined)	n
CCN(C[C@H]1N[C@@](Cc2ccccc2)(C(=O)OC)[C@H]2C(=O)N(Cc3ccccc3)C(=O)[C@@H]12)C(=O)COC	n
N#Cc1cccc(-n2cc(COC(=O)NCCc3ccccc3)nn2)c1	n
CS(=O)(=O)c1ccccc1C(=O)N(CCc1ccccc1)Cc1ccccc1	n
CCCCC(Sc1nc(N)c(NC(=O)c2ccc(OCC)cc2)c(=O)[nH]1)C(=O)O (centres undefined)	n
CCCCCCc1ccc(NC(=O)[C@@H]2CC=C[C@@H]3CCN(Cc4ccccc4)C(=O)[C@@H]32)cc1	n
Cc1ccc(CNC2CCC23CCC(c2ccccc2)CC3)o1 (centres undefined)	n
CCN(C[C@H]1N[C@@](Cc2ccccc2)(C(=O)OC)[C@H]2C(=O)N(Cc3ccccc3)C(=O)[C@@H]12)C(=O)c1ccccc1	n
COc1ccc2[nH]c3c(Cl)ncnc3c2c1	16.5	TTR inh HuH7=19.4;TTR up confirm=n
CCc1ccccc1NC(=O)C1CCCN1S(=O)(=O)c1ccc(-c2ccc(=O)[nH]n2)s1 (centres undefined)	n
O=C(O)c1ccc2c(c1)-c1cc(C(=O)O)ccc1S2(=O)=O	n
COC(=O)c1cc(-c2cc(Cl)cc(Cl)c2)c(=O)n2c1CCC2	n
Cc1csc(SCC(=O)O)n1	n
O=C(CSc1nc2ncc(Cl)cc2[nH]1)NCC(=O)Nc1ccc(F)c(F)c1F	10.6	TTR inh HuH7=n;TTR up confirm=n
Cc1ccc([C@H]2C(C(=O)O)=CC[C@@H](c3cccc(C)c3)N2S(=O)(=O)c2ccc(C)cc2)cc1	n
CC(C)OP(=O)(O)C(C)NC(=O)OCc1ccccc1 (centres undefined)	n
CCOc1cc2[nH]c(=S)n(CCC(=O)NCc3ccc(OC)cc3)c(=O)c2cc1OCC	26	TTR inh HuH7=n;TTR up confirm=n
Cc1cc(N=O)no1	n
COCCn1c(SCC(=O)NC(C)c2ccccc2)nc2ccccc21 (centres undefined)	n
O=C(NCCc1nc2ccccc2[nH]1)/C(=C/c1ccco1)NC(=O)c1ccc(Br)cc1	n
O=C(N[C@@H]1CC[C@H]2SC[C@H](C(=O)O)N2C1=O)OCC1c2ccccc2-c2ccccc21	n
CCOC(=O)CSc1nnc(Cn2nnc3ccccc32)n1-c1ccc(F)cc1	n
CCC[C@H]1[C@@H](OC(=O)NCc2ccc(C)o2)CC[C@@]23CCCN2C(=O)CCC[C@@H]13	n
CC1(c2ccccc2)NC(=O)N(CC(=O)N(c2ccccc2)C2CCS(=O)(=O)C2)C1=O (centres undefined)	13.7	TTR inh HuH7=n;TTR up confirm=n
SMILES	TTR transcr act	others
Cc1cccc(NC(=O)C2CCN(S(=O)(=O)c3ccc4c(c3)C(C)(C)C(=O)N4C)CC2)c1C	n
CC(OC(=O)CN1C(=O)c2ccccc2C1=O)C(=O)NC1CCCCC1 (centres undefined)	13.6	TTR inh HuH7=n;TTR up confirm=n
COc1ccccc1CC(NC(C)=O)C(=O)NC1CCN(C(=O)c2ccc([N+](=O)[O-])cc2)CC1 (centres undefined)	12.5	TTR inh HuH7=n;TTR up confirm=n
N#Cc1ccc(Cn2ccc3ccc(-c4ccc5ccn(C(=O)c6ccccc6)c5c4)cc32)cc1	n
C[C@@H]1CCC(=O)N(CC[C@H](N=[N+]=[N-])c2ccccc2)CC1	10.0	TTR inh HuH7=n;TTR up confirm=n
COc1ccc(Cn2cc(COC(=O)NCCc3c[nH]c4ccccc34)nn2)cc1	n
Cc1ccc(Nc2c3c(nc4ncnn24)CCC3)cc1	19.6	TTR inh HuH7=23.6;TTR up confirm=n
CC(=O)Nc1sc2c(c1-c1nc3ccccc3s1)CCCNC2	n
CCN(C(=O)[C@@H](C1CC1)[C@@H](O)c1ccc(Cl)cc1)c1ccccc1	n
O=C1SCCC1NC(=O)C(c1ccccc1)c1ccccc1 (centres undefined)	18	TTR inh HuH7=n;TTR up confirm=n
S=c1[nH]nc(-c2cc(-c3ccccc3)n[nH]2)n1/N=C/C=C/c1ccccc1	n
CC(=O)C1CCC2C3CCC4=CC(=O)C=CC4(C)C3CCC12C (centres undefined)	n
CCN(c1ccccc1)S(=O)(=O)c1ccc(F)cc1	n
O=C(Cc1cccs1)N1CCN(S(=O)(=O)c2ccc(F)c(F)c2)CC1	10	TTR inh HuH7=n;TTR up confirm=n
O=C1CCC(CNc2ccccc2)N1c1ccccc1 (centres undefined)	n
COc1ccc(N(C(=O)CNC(=O)c2cccs2)C(C(=O)NC2CCCC2)c2ccncc2)cc1 (centres undefined)	n
O=C(NCCc1c[nH]c2ccccc12)OCc1cn(Cc2cccc(F)c2F)nn1	n
CN(C)S(=O)(=O)c1ccc2nc(COCc3nc4ccc(S(=O)(=O)N(C)C)cc4[nH]3)[nH]c2c1	n
O=C(NCCc1nc2ccccc2[nH]1)/C(=C/c1ccco1)NC(=O)c1ccccc1Br	n
COCCCNC(=O)CC1C[C@H](C(=O)N2CCCCC2)[C@@]2(CCc3ccccc3)c3[nH]c4ccc(OC)cc4c3CCN2C1=O (some centres undefined)	n
COc1ccc(CCNC(=O)c2ccc(OC)c(OC)c2)cc1OC	n
c1ccc2sc(-c3csc4c3CCNC4)nc2c1	n
CCN(CC)C(=O)c1ccc(S(=O)(=O)c2ccccc2)cc1	n
O=C(CSc1nnc(NC(=O)c2ccco2)s1)NCc1ccc2c(c1)OCO2	20.6	TTR inh HuH7=n;TTR up confirm=n
COC(=O)[C@]12C[C@H](CC(=O)NCCc3ccccc3OC)C(=O)N(Cc3cccc4ccccc34)C1=C[C@H](C(C)(C)C)O[C@@H]2C	n
SMILES	TTR transcr act	others
Cc1ccc(Cl)cc1NC(=O)CN1CCOCC1	n
O=C(CCl)NNC(=O)c1c(O)c2ccccc2[nH]c1=O	n
Cc1ccc(SCc2nc(N)nc(Nc3ccccc3C)n2)cc1C	n
Cc1ccc(S(=O)(=O)N/N=C/c2cccc(OC3CSC3)c2)cc1	n
Cc1cc(-c2cc(-c3ccc(Cl)cc3)on2)nc(NC2CCCC2)n1	9.8	TTR inh HuH7=n;TTR up confirm=n
CCn1c(NCc2ccc3c(c2)OCO3)nc2ccccc21	n
CN(C)c1cc(Nc2ccc(O)cc2)c([N+](=O)[O-])c2nonc12	n
COc1cc2c(cc1OC)C(c1cccc(F)c1)CC(=O)N2 (centres undefined)	18	TTR inh HuH7=n;TTR up confirm=n
COc1ccccc1C(=O)N1CCc2ccccc21	n
CC(C)n1c(SCC(=O)NC2CC2)nnc1C1CC1	n
COc1ccccc1Cc1c(-c2ccccc2)nc2c(C)cc(Br)cn12	n
C[C@H](NS(=O)(=O)c1ccc([N+](=O)[O-])cc1)C(=O)NCCNC(=O)[C@@H](C)NS(=O)(=O)c1ccc([N+](=O)[O-])cc1	n
Cc1cc(SCC(=O)O)nc2ccccc12	30	TTR inh HuH7=n;TTR up confirm=n
O=C(O)CSCC(=O)NCc1ccc(Cl)cc1	n
COc1ccc(Cn2ccc3ccc(-c4ccc5ccn(Cc6ccc(F)cc6)c5c4)cc32)cc1	n
COC(=O)CSc1nc2ccccc2n1CC(=O)N(C(C)C)C(C)C	12.8	TTR inh HuH7=n;TTR up confirm=n
C=CCn1c(=O)c2c(nc3n2CCCN3CCc2ccccc2)n(C)c1=O	n
COC(=O)c1ccc(NC(=O)COc2cccc(-n3cnnn3)c2)cc1	n
O=C(CSc1nnc(Cc2ccccc2)n1-c1cccc(Cl)c1)N1CCOCC1	21.6
CCc1ccc2cc(C)cc(C)c2n1	n
Cc1ccc(S(=O)(=O)N2[C@H](CC(=O)OCc3ccccc3)OC[C@@H]2C(C)C)cc1	n
Cc1ccc(NC(=O)CCNC(=O)N2CC(=O)Nc3ccccc32)cc1Cl	n
COc1cc(NC(=O)c2[nH]c(C)c(C(C)=O)c2C)c(OC)cc1Cl	n
Fc1ccc(Nc2nc(N3CCOCC3)nc(N3CCOCC3)n2)cc1	n
c1ccc(CN2CCN(c3ncnc4sccc34)CC2)cc1	n
CC(C)CNS(=O)(=O)c1cc2c3c(c1)CCC(=O)N3CCC2	n
